Screening results: PubChem BioAssay, National Center for Advancing Translational Sciences (NCATS)
Vif-A3F inh: qHTS for Inhibitors of Vif-A3F Interactions: qHTS; HeLa A3F-eYFP + Vif (tagged APOBEC3F with the HIV-1 protein that degrades it), YFP fluorescence increase; Potency, µM (doses to about 46.1 µM), without a hit: at the highest dose activity, negative = active; 390,000 compounds, 0.2% hits; AID 602313, 2012; note: potency is the fitted concentration of half-maximal effect; % of control where 0% means no effect; nearly all actives have a fitted effect of over 65% in size
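HeLa cells stably expressing Vif plus C-terminally eYFP-tagged A3F were seeded, incubated overnight at 37 deg C, dosed with compound, incubated overnight again at 37 deg C. Yellow fluorescence (Ex 488/Em 500-530) reported blocked Vif-mediated A3F-eYFP degradation.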
GCN5L2 inh: qHTS Assay for Inhibitors of GCN5L2; Potency, µM (doses to about 58.9 µM), for inactives: top-dose activity change, negative = inhibition, usual class: inhibitors; 390,000 compounds, 0.21% hits; GCN5L2 HAT assay, ThioGlo1 CoA-SH fluorescence; note: potency is the fitted concentration of half-maximal effect; % is set by controls: 0 for no effect and ±100 for the full control effect
Target sequence (Q92830 whole entry, looked up): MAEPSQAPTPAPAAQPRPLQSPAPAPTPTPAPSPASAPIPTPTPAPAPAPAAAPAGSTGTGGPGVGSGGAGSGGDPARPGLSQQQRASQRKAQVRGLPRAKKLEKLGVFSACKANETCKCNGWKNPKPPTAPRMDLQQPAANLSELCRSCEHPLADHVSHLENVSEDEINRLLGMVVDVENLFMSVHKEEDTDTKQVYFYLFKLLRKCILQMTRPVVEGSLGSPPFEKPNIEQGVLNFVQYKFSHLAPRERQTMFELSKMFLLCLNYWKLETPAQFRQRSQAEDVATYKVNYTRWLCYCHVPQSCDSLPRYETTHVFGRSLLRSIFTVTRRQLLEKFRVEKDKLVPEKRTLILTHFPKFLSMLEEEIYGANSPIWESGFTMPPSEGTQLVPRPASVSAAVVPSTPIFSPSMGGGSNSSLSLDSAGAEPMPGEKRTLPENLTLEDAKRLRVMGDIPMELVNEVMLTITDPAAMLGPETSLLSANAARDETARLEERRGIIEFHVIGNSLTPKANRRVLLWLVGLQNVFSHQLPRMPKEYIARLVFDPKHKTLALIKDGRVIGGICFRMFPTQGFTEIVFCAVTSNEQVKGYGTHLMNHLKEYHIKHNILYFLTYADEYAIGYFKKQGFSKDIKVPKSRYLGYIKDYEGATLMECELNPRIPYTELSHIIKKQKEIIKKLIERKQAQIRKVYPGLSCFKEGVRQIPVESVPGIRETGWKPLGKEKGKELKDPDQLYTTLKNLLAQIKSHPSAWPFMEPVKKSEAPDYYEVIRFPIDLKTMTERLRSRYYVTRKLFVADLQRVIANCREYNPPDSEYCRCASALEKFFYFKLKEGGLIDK
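qHTS, 1536-well. 20nM enzyme, pH 7.5 HEPES/EDTA/Tween-20 buffer; 15 min compound preinc., RT. Start: 75uM H3(1-25), 70uM AcCoA, 50uM ThioGlo1. Read Ex340/Em540 at t=0 (autofluorescence flag) and t=20 min.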
Vif-A3G inh: qHTS for Inhibitors of Vif-A3G Interactions: qHTS | DNA dC->dU-editing enzyme APOBEC-3G (Homo sapiens), Q9HC16 | HeLa A3G-eYFP + Vif (tagged APOBEC3G with the HIV-1 protein that degrades it), YFP fluorescence, overnight | Potency, µM (titrated, usually from 46.1 µM), for inactives: top-dose activity, negative = active, hits mostly inhibitors | 410,000 compounds, 0.076% hits; note: potency is the fitted concentration of half-maximal effect; % is set by controls: 0 for no effect and ±100 for the full control effect; nearly all actives have a fitted effect of over 60% in size
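HeLa cells stably expressing Vif and C-terminally eYFP-tagged A3G, seeded overnight at 37 deg C, then exposed to compound by pintool overnight at 37 deg C. Rise in yellow fluorescence (Ex 488/Em 500-530, Acumen) marks blocked Vif-driven A3G degradation.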
RGS12 GoLoco inh: qHTS Assay for Inhibitors of RGS12 GoLoco Motif Activity (Red Fluorophore); 230,000 compounds, 0.44% hits; Guanine nucleotide-binding protein G(i) subunit alpha-1 (Homo sapiens), P63096; Gai1:RGS12 GoLoco peptide FP, rhodamine, 10 min; Potency, µM (series often up to 61.6 µM), without a hit: at the top dose activity, negative = inhibition, actives largely listed as inhibitors; AID 880, 2007; active = well fitted inhibition curve with a large enough effect, not every such curve was filed as active; inactive = no such curve, though single readings can be large or run the other way; note: potency is the fitted concentration of half-maximal effect; % is set by controls: 0 for no effect and ±100 for the full control effect; nearly all actives have a fitted effect of over 30% in size
PKM2 activator: qHTS Assay for Activators of Human Muscle isoform 2 Pyruvate Kinase. Pyruvate kinase PKM (Homo sapiens), P14618. purified PKM2, Kinase-Glo ATP luminescence, activation; response scale: 0% is enzyme alone, no compound. Potency, µM (titrated, usually from 57.5 µM), for inactives: top-dose activation, most hits filed as activators. 260,000 compounds, 0.34% hits. AID 1631, 2009; note: potency is the fitted concentration of half-maximal effect; % is set by controls: 0 for no effect and ±100 for the full control effect; nearly all actives have a fitted effect of over 55% in size
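Purified hPK-M2 (>95% pure) converted ADP (0.1 mM final) to ATP with 0.5 mM PEP in 50 mM imidazole pH7.2, KCl, MgCl2, Tween 20, BSA; 1 h at room temperature. ATP detected by Kinase-Glo luminescence.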
IL2 activator: qHTS of IL-2 Activators | activation, % (series mostly up to about 46 µM) | 360,000 compounds, 0.065% hits | IL-2 activation reporter assay, cell-based qHTS; stimulated with anti-CD3/CD4/CD28 beads; in transgenic mouse T cells; in the data active = activation above about 50%; inconclusive = mostly about 30% to 49%; note: 0% is about no effect
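Readout: EGFP and DsRed signals by fluorescent plate cytometry. Unstimulated transgenic mouse T cells received compound 60 min before antibody-bead stimulation, then incubated 18 h at 37 degrees C.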
* hit, by the source's call; i = inactive; ? = inconclusive; / = no result shown. Rows were chosen to be rich in hits. Some 0.77% of all compounds tested hit in one or more screens of this group. Unless noted, calls come from the whole dose curve; as a rule, active = well fitted curve in the direction sought with a large enough effect; inconclusive = small, poorly fitted or top-dose-only effect, or another doubt; inactive = no such curve, though single readings can be large; an effect the other way counts as inactive or inconclusive.

SMILES | Vif-A3F inh | GCN5L2 inh | Vif-A3G inh | RGS12 GoLoco inh | PKM2 activator | IL2 activator
O=S1(=O)NC(=NCC(c2ccco2)N2CCCCC2)c2ccccc21 (centres undefined) | -15% | -8% | 0% | 17% | 0% | -4
FC(F)(F)c1nc2cc3nc4ccccc4[nH]c3cc2n1 | -46% | -5% | -10% | 16µM* | -41% | -4
O=S(=O)(c1ccccc1)c1nc(-c2ccccc2)oc1N1CCN(c2cccc(Cl)c2)CC1 | 0% | -7% | 1% | / | / | /
S=C1NC2(CCCCC2)NN1c1ccccc1 | -4% | 18µM* | -10% | 3% | 6% | -2
FC(F)(F)c1cccc(CNC2CCN(Cc3ccccc3)CC2)c1 | -6% | -13% | 4% | / | -10% | 0
Cc1ccc(/C=C(\C#N)C(=O)Nc2c(C)cccc2C)s1 | -17% | -1% | -1% | 54% | 5% | -2
COc1cc(NC(=O)c2ncn(-c3ccccc3)n2)cc(OC)c1 | / | -14% | / | / | / | /
O=C1C(O)=C(O)C(=O)C(O)=C1O | / | -3% | / | 25µM* | / | /
O=C(CSc1nc2c(c(=O)[nH]1)CN(Cc1ccc(F)cc1)CC2)Nc1ccc(F)cc1 | 6% | 1% | 0% | 1% | 16µM* | 1
CCCCn1c(SCC(=O)Nc2cc(C)on2)nc2c1c(=O)n(C)c(=O)n2C | -10% | 10% | 1% | -2% | 20µM* | -1
CN1C(C(=O)Nc2ccc(F)cc2F)=CC(c2ccco2)=NS1(=O)=O | -4% | -12% | 0% | / | -10% | -1
O=C(CSc1nnc(-c2ccco2)n1-c1ccccc1)NCc1ccco1 | -1% | -1% | 2% | -4% | -6% | -3
CCOC(=S)SCC(=O)Nc1nccs1 | 8% | -3% | ? | -112% | 18µM* | -1
O=C(CSc1nnc(-c2ccc(O)cc2)o1)Nc1cccc(O)c1 | 1% | -8% | -8% | / | 7.9µM* | 0
COC(=O)COc1cc(Br)c(/C=C2/SC(=O)N(CC(=O)N3CCCC3)C2=O)cc1OC | 0% | 2% | 0% | 8% | -5% | -3
O=S(=O)(O)c1ccc2c(c1)-c1nc-2nc2[nH]c(nc3nc(nc4[nH]c(n1)c1ccc(S(=O)(=O)O)cc41)-c1ccc(S(=O)(=O)O)cc1-3)c1ccc(S(=O)(=O)O)cc21 | / | 0.63µM* | / | / | / | /
NC(=O)c1ccc(C2SCC(=O)N2CCc2ccccc2)cc1 (centres undefined) | 2% | -4% | 0% | / | / | 1
COc1ccc(CN=Cc2[nH]c3ccc(Br)c(Cl)c3c2O)cc1 | ? | -15% | ? | 61% | -17% | 0
COC(=O)c1cc(C(=O)c2cccc(Cl)c2Cl)cn1C | 3% | 11% | -1% | 6% | 25µM* | 3
CCOC(=O)c1cc(-c2ccc3c(c2)OCO3)nc2onc(C)c12 | 4% | -6% | 2% | 10% | 0% | 14
O=C(N/N=C1\CCCc2ccccc21)c1cccc([N+](=O)[O-])c1 | 0% | 32µM* | 1% | 6% | -4% | 0
COc1ccc(C2Nc3ccccc3C(=O)N2Cc2ccco2)cc1OC (centres undefined) | / | / | -6% | / | / | /
C=C(c1ccc(C(=O)O)cc1)c1cc2c(cc1C)C(C)(C)CCC2(C)C | / | 6.3µM* | / | / | / | /
COc1ccc(-c2nc(NC(=O)c3[nH]c(C)c(C(C)=O)c3C)sc2C)cc1 | 5% | -14% | -4% | 7% | 7.9µM* | -7
Cc1nc(COC(=O)c2cc(O)c3ccccc3c2O)cs1 | -11% | -20% | -5% | 25µM* | ? | 3
SMILES | Vif-A3F inh | GCN5L2 inh | Vif-A3G inh | RGS12 GoLoco inh | PKM2 activator | IL2 activator
CCOC(=O)c1ccc(NC(=O)CN(C)S(=O)(=O)c2ccc(OC)cc2)cc1 | 9% | -6% | 0% | 6% | 8% | 70*
O=C(NCc1cccs1)C1CCN(S(=O)(=O)c2ccccc2F)CC1 | 6% | -2% | 1% | -1% | 14µM* | -1
COC(=O)c1ccc(S(=O)(=O)c2ccc(Cl)cc2)c(N)c1 | -3% | -4% | -3% | / | / | 0
Cn1ncc(Cl)c1C(=O)N1CCN(c2ccccc2)CC1 | -3% | ? | 1% | / | -1% | -1
CCOC(=O)N1CCC(NC(=O)CS(=O)(=O)Cc2nc(-c3cccc(OC)c3)oc2C)CC1 | 5% | -6% | -1% | 6% | 2% | 0
CC(=O)[C@]1(O)Cc2c(O)c3c(c(O)c2[C@@H](O[C@H]2C[C@H](N)[C@H](O)[C@H](C)O2)C1)C(=O)c1c(O)cccc1C3=O | / | -14% | / | 0.79µM* | / | /
Cc1ccc(-n2nnnc2SCn2nnc3ccccc3c2=O)c(C)c1 | -1% | / | 0% | 2% | 16µM* | -2
CCNc1ccc(Br)cc(C(=O)/C=C/c2ccccc2Cl)c1=O | ? | / | 10µM* | / | / | 3
C[C@@H]1O[C@@H](O[C@@H]2C(=O)c3c(O)cc(O)cc3O[C@H]2c2ccc(O)c(O)c2)[C@H](O)[C@H](O)[C@H]1O | 0% | -3% | 11µM* | / | / | 0
COc1ccc(/C=C/C(=O)Nc2ccc3nc(N4CCC(C)CC4)cc(C)c3c2)cc1 | -2% | -3% | 0% | / | / | /
CCc1cc(=O)oc2c3c(cc(OCC(=O)NCCC(=O)O)c12)OC(C)(C)CC3 | 0% | ? | 3% | / | / | 0
Cc1c(C(=O)OCC(C)C)[nH]c2c1C(=O)CC(c1ccco1)C2 (centres undefined) | ? | -9% | -31% | 14% | ? | -2
CC1=C(O)C(=O)C(C2=C(O)C(=O)C(C)=C(O)C2=O)=C(O)C1=O | 3% | / | -1% | / | / | 2
O=C(NCCN1CCN(c2ccccc2)CC1)C1CCN(S(=O)(=O)c2cccc3nonc23)CC1 | 2% | 1.8µM* | 0% | 7% | -14% | 9
CCCn1c(SCC(=O)N2CCN(c3ccc(OC)cc3)CC2)nc2c1c(=O)n(C)c(=O)n2C | -1% | 4% | 6% | -1% | 0% | -3
O=C(O)C1CC1C(=O)Nc1nc2c(Cl)cccc2s1 (centres undefined) | 11% | -14% | 0% | / | / | 0
COc1cc(/C=C2/NC(=O)N(c3cccc(Cl)c3)C2=O)ccc1O | 12% | -4% | -1% | 19% | 0% | -2
COc1cc(/C=C(\C#N)c2nc3ccccc3s2)ccc1OCC(=O)Nc1ccccc1 | ? | -25% | 10µM* | 162% | -1% | 3
CSc1nc(N)nc(SCC(=O)Nc2cccc(F)c2)c1C#N | -20% | 0% | -16% | 16% | 1.4µM* | 0
